Results taken from PubChem BioAssay.
Records with an inconclusive call do not appear. Activity calls are given as the source filed them. Unless noted, no stated cut-off is given here; in the data, active means response above about 15%; inactive means the rest.

How the values were obtained:
[1] = yeast TOR pathway RPL19A-GFP modulators, primary screen, cell-based, S. cerevisiae, multiplex flow cytometry (AID 1862; in the data active means percent of DMSO control GFP below about 86%;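 further: lower values mimic rapamycin by blocking the RPL19A rise seen in DMSO cells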); settings: S. cerevisiae RPL19A-GFP strain, flow cytometry fluorescence, 3 h; at 10 µM; stronger effect = lower value
[2] = modulators of MEP2-GFP levels in yeast, primary screen, S. cerevisiae, multiplex flow cytometry (AID 1867;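 active means GFP response, as percent of the DMSO control, above the screen-wide mean plus 3 SD, about 139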;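 further: median GFP channel fluorescence of barcode-gated MEP2-GFP cells measured by flow cytometry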); settings: S. cerevisiae MEP2-GFP strain, 3 h, at 10 µM, stronger effect = higher value, 100% means same as DMSO wells
[3] = modulators of CIT2-GFP expression in yeast, primary screen, S. cerevisiae, GFP fusion, multiplex flow cytometry (AID 1870;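 active means percent response above a set limit, the screen-wide mean plus 3 SD, cut at about 130% in these data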;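 further: barcoded CIT2-GFP strain pooled with four other GFP strains with rapamycin as positive control; median GFP fluorescence per well over plate mean of DMSO wells so 100% = DMSO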); settings: 3 h, at 10 µM, stronger effect = higher value
[4] = modulators of LAP4-GFP expression in yeast, primary screen, S. cerevisiae, multiplex flow cytometry (AID 1873;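 active means GFP signal, as percent of the solvent control, above the screen mean plus 3 SD, about 149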); settings: 3 h, at 10 µM, stronger effect = higher value
[5] = modulators of AGP1-GFP expression in yeast TOR pathway, primary screen, cell-based, multiplex flow cytometry, S. cerevisiae (AID 1887;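 active means GFP signal above the screen-wide mean plus 3 SD, that is over about 124.5% of the solvent control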;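 further: AGP1-GFP fusion strain of S. cerevisiae within a five-strain barcoded multiplex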); settings: 3 h, at 10 µM, stronger effect = higher value
[6] = inhibitors of CD8+ T cell-vesicle binding, pilot screen, LFA-1/ICAM-1 modulator project, MLPCN validation set, flow cytometry (AID 2523;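 active means response below a set limit, under 55% cells CD8-positive and vesicle-bound, and CD8 cells' 90th-percentile brightness under 279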;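 on vesicle binding response: mean PE anti-B7-1 fluorescence of CD8+ cells relative to row control; 100% = QL9-loaded vesicles with DMSO vehicle in the same plate row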); settings: 2C mouse CD8+ T cells, at 7 µM, stronger effect = lower value; double positive events: measured here: CD8+/vesicle+ event percentage
[7] = target: Integrin beta-1 (Homo sapiens) + Integrin alpha-4 (Homo sapiens) (UniProt P13612+P05556); experiment: inhibition of HUTS-21 binding to VLA-4, pilot screen, VLA-4 allosteric modulator project, U937 cells, HUTS-21 mAb, flow cytometry, validation set (AID 2674;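 active means inhibition above 50%, about 3 SD of the validation set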;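 further: antibody binding induced by the VLA-4 ligand LDV present at three times its Kd; 0% = LDV ligand with antibody and no compound and 100% = antibody without LDV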); settings: HUTS-21 LIBS mAb binding, at 6.7 µM, stronger effect = higher value, binding induced by LDV ligand
Integrin beta-1 (Homo sapiens) + Integrin alpha-4 (Homo sapiens), sequence (P05556 whole entry, looked up): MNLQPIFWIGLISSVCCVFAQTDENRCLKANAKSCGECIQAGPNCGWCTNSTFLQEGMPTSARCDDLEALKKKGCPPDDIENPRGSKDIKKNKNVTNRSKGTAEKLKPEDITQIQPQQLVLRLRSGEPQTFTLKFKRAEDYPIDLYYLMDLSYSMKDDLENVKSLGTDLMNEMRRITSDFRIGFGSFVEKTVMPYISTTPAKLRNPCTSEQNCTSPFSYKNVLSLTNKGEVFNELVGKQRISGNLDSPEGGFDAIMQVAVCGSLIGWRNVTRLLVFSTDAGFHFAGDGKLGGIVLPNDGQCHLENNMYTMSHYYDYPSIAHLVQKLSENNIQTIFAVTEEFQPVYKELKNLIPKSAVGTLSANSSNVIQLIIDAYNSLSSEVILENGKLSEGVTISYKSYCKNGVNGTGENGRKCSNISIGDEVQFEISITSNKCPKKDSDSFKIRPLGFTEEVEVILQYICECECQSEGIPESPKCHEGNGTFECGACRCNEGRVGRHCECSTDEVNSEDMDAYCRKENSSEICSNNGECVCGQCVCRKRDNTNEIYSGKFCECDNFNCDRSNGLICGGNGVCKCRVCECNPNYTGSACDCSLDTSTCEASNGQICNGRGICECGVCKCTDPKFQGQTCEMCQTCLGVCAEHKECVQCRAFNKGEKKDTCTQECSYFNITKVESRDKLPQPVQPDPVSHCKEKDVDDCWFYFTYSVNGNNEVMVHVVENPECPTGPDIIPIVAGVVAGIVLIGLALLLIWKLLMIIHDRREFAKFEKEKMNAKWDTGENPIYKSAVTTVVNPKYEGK
Integrin beta-1 (Homo sapiens) + Integrin alpha-4 (Homo sapiens), sequence (P13612 whole entry, looked up): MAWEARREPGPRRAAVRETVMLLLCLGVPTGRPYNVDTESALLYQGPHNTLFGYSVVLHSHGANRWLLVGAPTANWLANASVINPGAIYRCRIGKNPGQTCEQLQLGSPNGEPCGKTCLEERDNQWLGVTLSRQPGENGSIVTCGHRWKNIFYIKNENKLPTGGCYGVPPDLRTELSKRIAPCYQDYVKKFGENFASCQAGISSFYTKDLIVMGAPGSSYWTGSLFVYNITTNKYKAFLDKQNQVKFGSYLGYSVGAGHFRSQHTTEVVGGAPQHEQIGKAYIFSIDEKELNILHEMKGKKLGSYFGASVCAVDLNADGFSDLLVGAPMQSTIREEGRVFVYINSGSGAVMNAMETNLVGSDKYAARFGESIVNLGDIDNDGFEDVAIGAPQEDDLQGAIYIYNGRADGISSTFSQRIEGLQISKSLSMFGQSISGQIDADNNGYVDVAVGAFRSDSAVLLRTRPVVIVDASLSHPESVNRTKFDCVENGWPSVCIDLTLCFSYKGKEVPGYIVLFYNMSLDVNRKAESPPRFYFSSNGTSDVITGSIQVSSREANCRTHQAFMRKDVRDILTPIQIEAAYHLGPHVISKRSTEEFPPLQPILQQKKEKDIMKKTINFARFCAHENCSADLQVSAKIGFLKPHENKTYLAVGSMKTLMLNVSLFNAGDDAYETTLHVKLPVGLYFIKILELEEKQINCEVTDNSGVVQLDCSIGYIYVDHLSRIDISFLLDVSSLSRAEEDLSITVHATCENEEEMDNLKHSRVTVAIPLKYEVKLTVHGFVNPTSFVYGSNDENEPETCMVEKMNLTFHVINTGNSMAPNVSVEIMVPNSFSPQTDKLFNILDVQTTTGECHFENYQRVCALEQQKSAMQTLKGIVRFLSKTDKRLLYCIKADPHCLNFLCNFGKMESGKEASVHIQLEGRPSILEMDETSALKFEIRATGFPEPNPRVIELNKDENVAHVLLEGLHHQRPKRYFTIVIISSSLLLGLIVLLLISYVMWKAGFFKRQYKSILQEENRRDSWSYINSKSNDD

[8] = superoxide lowering in aged yeast cells, pilot screen, validation compound set (AID 2706;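 active means superoxide response below 65% of plate, a cut near 3 SD across the whole screen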;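 further: yeast exposed to compound for one week at 30 degrees C before staining; 100% = mean of all compound wells on the same plate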); settings: S. cerevisiae aging, superoxide DHE fluorescence; at 10 µM; stronger effect = lower value
[9] = target: Beta-adrenergic receptor kinase 1 (Homo sapiens) (UniProt P25098); experiment: GRK2 binders displacing RNA aptamer, biochemical, validation, human GRK2, bead flow cytometry (AID 488806;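 active means aptamer binding inhibition above 30%, about 3 SD of noise from non-fluorescent compounds; inactive means inhibition at or below 30%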); settings: bead-bound GRK2, FAM-aptamer displacement, at 10 µM, stronger effect = higher value
Beta-adrenergic receptor kinase 1 (Homo sapiens), sequence (P25098 whole entry, looked up): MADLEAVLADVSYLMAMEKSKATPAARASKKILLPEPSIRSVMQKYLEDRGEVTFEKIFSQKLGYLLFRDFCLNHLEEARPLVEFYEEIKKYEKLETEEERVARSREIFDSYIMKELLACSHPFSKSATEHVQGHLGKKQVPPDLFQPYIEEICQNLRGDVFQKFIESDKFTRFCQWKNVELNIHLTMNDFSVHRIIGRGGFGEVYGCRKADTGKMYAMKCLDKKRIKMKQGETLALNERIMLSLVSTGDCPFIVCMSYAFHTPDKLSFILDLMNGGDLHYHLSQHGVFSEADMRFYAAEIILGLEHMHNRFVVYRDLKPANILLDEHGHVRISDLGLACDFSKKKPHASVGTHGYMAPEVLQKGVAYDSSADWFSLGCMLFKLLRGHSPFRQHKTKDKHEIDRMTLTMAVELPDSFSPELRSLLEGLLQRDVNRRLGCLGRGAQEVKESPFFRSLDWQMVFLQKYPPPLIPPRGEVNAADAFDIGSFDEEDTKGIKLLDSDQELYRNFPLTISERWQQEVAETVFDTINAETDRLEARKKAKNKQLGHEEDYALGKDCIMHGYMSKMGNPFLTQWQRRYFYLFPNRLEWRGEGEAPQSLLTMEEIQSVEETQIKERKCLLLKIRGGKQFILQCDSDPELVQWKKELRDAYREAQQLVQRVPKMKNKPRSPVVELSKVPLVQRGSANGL

[10] = target: Beta-2 adrenergic receptor (Homo sapiens) (UniProt P07550); experiment: beta2AR agonists driving receptor internalization, pilot screen, cell-based, FAP fluorogen, flow cytometry, validation set (AID 504459;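 active means percent response above 42, roughly 3 SD of non-fluorescent test compounds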;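 further: agonist-driven loss of surface beta2AR via internalization measured by FAP dye flow cytometry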); settings: Am2.2-beta2AR cells, FAP surface receptor flow cytometry; at 10 µM; stronger effect = higher value
Beta-2 adrenergic receptor (Homo sapiens), sequence (P07550 whole entry, looked up): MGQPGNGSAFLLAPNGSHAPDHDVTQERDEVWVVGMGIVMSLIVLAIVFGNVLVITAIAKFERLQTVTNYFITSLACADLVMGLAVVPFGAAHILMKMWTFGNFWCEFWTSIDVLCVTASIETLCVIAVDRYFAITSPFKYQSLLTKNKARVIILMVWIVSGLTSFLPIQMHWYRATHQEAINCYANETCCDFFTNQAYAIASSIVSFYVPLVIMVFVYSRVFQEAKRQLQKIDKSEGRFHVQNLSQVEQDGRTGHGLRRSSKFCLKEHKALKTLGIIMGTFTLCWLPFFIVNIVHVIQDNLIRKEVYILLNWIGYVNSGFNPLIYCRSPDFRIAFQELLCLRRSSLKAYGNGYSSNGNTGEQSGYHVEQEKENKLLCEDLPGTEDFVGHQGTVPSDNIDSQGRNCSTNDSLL

[11] = target: AP-2 complex subunit beta (Homo sapiens) (UniProt P63010); experiment: inhibitors of arrestin peptide binding to AP2, pilot screen, biochemical, validation set, GST-AP2 beads, flow cytometry (AID 504541;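 active means inhibition above 54%, about 3 SD of non-fluorescent compounds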;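 further: AP2 carries R879A mutation and is captured from E. coli lysate; bead-bound FITC arrestin peptide fluorescence measuring arrestin peptide binding to AP2; 0% = DMSO wells and 100% = excess unlabeled arrestin peptide control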); settings: FITC arrestin peptide, at 10 µM, stronger effect = higher value, AP2 beta2 appendage fragment, R879A mutant
AP-2 complex subunit beta (Homo sapiens), sequence (P63010 whole entry, looked up, the tested form may be a part, one chain of several): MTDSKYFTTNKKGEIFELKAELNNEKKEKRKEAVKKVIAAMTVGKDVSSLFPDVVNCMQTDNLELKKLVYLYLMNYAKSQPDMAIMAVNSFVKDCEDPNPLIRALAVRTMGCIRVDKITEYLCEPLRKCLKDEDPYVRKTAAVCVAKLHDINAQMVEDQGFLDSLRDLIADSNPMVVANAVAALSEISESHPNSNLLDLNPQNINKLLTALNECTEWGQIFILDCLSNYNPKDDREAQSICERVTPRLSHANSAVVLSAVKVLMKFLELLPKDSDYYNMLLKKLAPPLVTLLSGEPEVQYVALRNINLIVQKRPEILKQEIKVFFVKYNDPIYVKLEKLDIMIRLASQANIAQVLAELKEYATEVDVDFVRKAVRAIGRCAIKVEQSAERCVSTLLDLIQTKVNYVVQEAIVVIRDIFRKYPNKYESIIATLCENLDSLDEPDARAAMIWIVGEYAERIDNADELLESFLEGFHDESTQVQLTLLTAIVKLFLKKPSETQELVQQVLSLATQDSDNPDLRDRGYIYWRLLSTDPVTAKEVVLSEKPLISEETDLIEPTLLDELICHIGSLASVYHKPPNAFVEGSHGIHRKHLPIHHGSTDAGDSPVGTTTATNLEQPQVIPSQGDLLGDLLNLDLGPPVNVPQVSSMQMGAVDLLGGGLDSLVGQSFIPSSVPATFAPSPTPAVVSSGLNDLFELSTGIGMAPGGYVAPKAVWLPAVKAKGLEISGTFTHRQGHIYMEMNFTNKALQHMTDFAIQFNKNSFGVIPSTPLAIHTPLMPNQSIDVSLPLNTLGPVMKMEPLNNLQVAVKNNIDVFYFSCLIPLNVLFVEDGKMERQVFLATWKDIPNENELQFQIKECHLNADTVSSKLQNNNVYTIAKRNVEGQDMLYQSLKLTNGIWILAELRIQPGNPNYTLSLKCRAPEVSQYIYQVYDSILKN

[12] = yeast V-ATPase proton transport modulators, S. cerevisiae, pHLuorin, HTS validation (AID 504600);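 further: plate controls were DMSO for no effect and reference compound for full effect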; settings: S. cerevisiae pHLuorin cytosolic pH, at 10 µM, stronger effect = higher value
[13] = tested on: anti-desmoglein-3 scFv antibody binding to human DSG3; experiment: inhibitors of anti-DSG3 scFv binding to DSG3, pilot screen, biochemical, validation compound set, bead-based, flow cytometry (AID 588368;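 active means binding below the plate cutoff, the plate median minus 3 SD, with a reading above zero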;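 further: signal is the median channel fluorescence of bead-bound GFP antibody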); settings: Protein G beads, DSG3-Fc, scFv-GFP binding, at 10 µM, stronger effect = lower value
[14] = inhibitors of fungal efflux pumps CDR1, CDR2, MDR1, pilot screen, validation compound set, multiplex, phenotypic (AID 588506;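 active means efflux inhibition above 0.42, the validation set average plus 4 SD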;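 further: Nile Red retained in cells so higher fluorescence means more efflux inhibition; 0 = negative control wells and 1 = enniatin B 25 µM full block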); settings: S. cerevisiae pump-expressing triplex, Nile Red efflux flow cytometry; at 10 µM; stronger effect = higher value; the pumps come from Candida albicans
[15] = target: ATP-binding cassette sub-family B member 6 (Homo sapiens) (UniProt Q9NP58); experiment: ABCB6 transporter inhibitors, pilot screen, K562-ABCB6 cells, flow cytometry, validation set (AID 588550;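 active means inhibition above the screen-wide mean plus 3 SD, about 51%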;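 further: 0% = DMSO wells and 100% = benzethonium chloride 70 µM positive control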); settings: K562-ABCB6 porphyrin accumulation, 1 h, at 10 µM, stronger effect = higher value
ATP-binding cassette sub-family B member 6 (Homo sapiens), sequence (Q9NP58 whole entry, looked up): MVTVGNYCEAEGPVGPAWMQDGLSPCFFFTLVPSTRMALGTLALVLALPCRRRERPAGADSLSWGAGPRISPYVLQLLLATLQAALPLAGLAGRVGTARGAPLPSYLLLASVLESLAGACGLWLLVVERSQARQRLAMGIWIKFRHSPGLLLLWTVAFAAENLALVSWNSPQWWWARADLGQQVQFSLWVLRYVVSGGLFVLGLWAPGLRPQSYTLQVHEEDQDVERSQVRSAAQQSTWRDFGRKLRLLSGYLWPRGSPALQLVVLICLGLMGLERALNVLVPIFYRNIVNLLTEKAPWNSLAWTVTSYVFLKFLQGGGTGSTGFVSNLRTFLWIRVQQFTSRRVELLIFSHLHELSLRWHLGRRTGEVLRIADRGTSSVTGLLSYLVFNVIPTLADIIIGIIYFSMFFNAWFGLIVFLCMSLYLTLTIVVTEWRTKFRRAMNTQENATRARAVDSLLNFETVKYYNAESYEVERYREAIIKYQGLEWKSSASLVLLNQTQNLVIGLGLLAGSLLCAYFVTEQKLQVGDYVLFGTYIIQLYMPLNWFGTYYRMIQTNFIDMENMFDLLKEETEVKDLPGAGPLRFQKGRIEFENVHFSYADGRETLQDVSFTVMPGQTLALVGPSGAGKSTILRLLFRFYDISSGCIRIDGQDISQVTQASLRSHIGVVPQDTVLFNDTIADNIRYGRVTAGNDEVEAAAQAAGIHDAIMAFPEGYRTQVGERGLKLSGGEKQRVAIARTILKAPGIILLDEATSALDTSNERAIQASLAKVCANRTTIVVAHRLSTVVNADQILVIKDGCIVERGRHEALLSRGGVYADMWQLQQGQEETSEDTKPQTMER

[16] = promoters of myeloid differentiation in arrested cells, primary screen, cell-based, GFP/MAC1 double positive, flow cytometry, validation set (AID 588685;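 active means differentiation response of at least 50%, scaled between solvent and reference control, from cells with both markers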;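 further: compound exposure lasts four days before antibody staining and flow analysis; 0% = DMSO wells and 100% = 5 µM fulvestrant positive control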); settings: ER-HoxA9 marrow cells, stronger effect = higher value, normalized: vehicle 0, fulvestrant 100

Row | SMILES | percent of DMSO control GFP [1] | GFP response vs DMSO [2] | percent response of DMSO control [3] | GFP response vs DMSO [4] | GFP response, % of DMSO [5] | double positive events [6] | vesicle binding response [6] | inhibition [7] | superoxide response (% of plate) [8] | aptamer binding inhibition [9] | response [10] | inhibition [11] | response [12] | binding (% of control) [13] | efflux inhibition (fraction of control) [14] | inhibition [15] | differentiation response [16]
1 | CC(C)C(=O)Nc1c(O)c2ccccc2[nH]c1=O | 95.6% (inactive) | 91.9% (inactive) | 93.9% (inactive) | 151% (active) | 96.6% (inactive) | 62% | 220% (inactive) | 6.4% (inactive) | 111% (inactive) | 0% (inactive) | 7.52% (inactive) | -0.19% (inactive) | -4.44% (inactive) | 96.6% (inactive) | 0.15 (inactive) | 11% (inactive) | -4% (inactive)
2 | Nc1ccc2cn[nH]c2c1 | 104% (inactive) | 97.7% (inactive) | 98.6% (inactive) | 101% (inactive) | 102% (inactive) | 60.8% | 109% (inactive) | -3.77% (inactive) | 109% (inactive) | -1% (inactive) | 2.17% (inactive) | 0.32% (inactive) | -2.55% (inactive) | 102% (inactive) | 0.265 (inactive) | 32% (inactive) | -16.3% (inactive)
3 | COc1ccc(/C=C/C(=O)Nc2ccccc2C(=O)O)cc1OC | 111% (inactive) | 110% (inactive) | 106% (inactive) | 76.9% (inactive) | 99.5% (inactive) | 60.2% | 50.8% (inactive) | -5.64% (inactive) | 123% (inactive) | 3% (inactive) | 12.8% (inactive) | -8.31% (inactive) | 6.81% (inactive) | 96.9% (inactive) | 0.02 (inactive) | 3% (inactive) | -5.62% (inactive)
4 | Cc1ccc(C2=NOC(=O)/C2=C\C=C\c2ccccc2)cc1 | 107% (inactive) | 101% (inactive) | 108% (inactive) | 139% (inactive) | 73.5% (inactive) | 69.9% | 167% (inactive) | 33.8% (inactive) | 113% (inactive) | -4% (inactive) | 34% (inactive) | 13% (inactive) | -2.56% (inactive) | 105% (inactive) | -0.17 (inactive) | -16% (inactive) | -4.57% (inactive)
5 | OC(CCCN1CCC(O)(c2ccc(Cl)cc2)CC1)c1ccc(F)cc1 (stereo not drawn) | 99.6% (inactive) | 103% (inactive) | 108% (inactive) | 101% (inactive) | 106% (inactive) | 49.2% | 168% (inactive) | -14.5% (inactive) | 96% (inactive) | -3% (inactive) | 5.29% (inactive) | -4.86% (inactive) | -0.08% (inactive) | 104% (inactive) | -0.005 (inactive) | -1% (inactive) | 10.1% (inactive)
6 | N#C/C(=C\c1ccc(O)c(O)c1)C(=O)NCCCc1ccccc1 | 102% (inactive) | 101% (inactive) | 98.3% (inactive) | 108% (inactive) | 116% (inactive) | 62.1% | 206% (inactive) | -13% (inactive) | 93.6% (inactive) | -1% (inactive) | 13.4% (inactive) | 25.2% (inactive) | -4.8% (inactive) | 103% (inactive) | 0.08 (inactive) | -1% (inactive) | 3.88% (inactive)
7 | CC(=O)NC(Cc1ccccc1)C(=O)OCC(=O)c1ccccc1 (stereo not drawn) | 96% (inactive) | 102% (inactive) | 88.6% (inactive) | 106% (inactive) | 100% (inactive) | 65.2% | 144% (inactive) | 9.1% (inactive) | 111% (inactive) | 3% (inactive) | -9.61% (inactive) | 9.32% (inactive) | 3.98% (inactive) | 105% (inactive) | 0 (inactive) | 6% (inactive) | -21.7% (inactive)
8 | CCOC(=O)c1ncn2c1CN(C)C(=O)c1cc(F)ccc1-2 | 101% (inactive) | 96.6% (inactive) | 96.5% (inactive) | 107% (inactive) | 105% (inactive) | 58.4% | 200% (inactive) | 8.29% (inactive) | 115% (inactive) | 1% (inactive) | 3.78% (inactive) | -0.66% (inactive) | 2.2% (inactive) | 97.7% (inactive) | -0.025 (inactive) | 0% (inactive) | 7.13% (inactive)
9 | CCc1ccc(CN(C)Cc2nc(Cc3ccccc3)no2)nc1 | 105% (inactive) | 99.6% (inactive) | 103% (inactive) | 112% (inactive) | 112% (inactive) | 59.8% | 160% (inactive) | 0.59% (inactive) | 101% (inactive) | 4% (inactive) | -25% (inactive) | 1.57% (inactive) | -11.6% (inactive) | 97.3% (inactive) | -0.04 (inactive) | -5% (inactive) | 14.7% (inactive)
